D1 ag: agonists of human D1 dopamine receptor. P21728. activation, % at 2 µM. HEK293 T-REx D1 cells, calcium flux, agonist mode. actives 1% (n = 360,000). AID 504660; in the data active = activation above about 30%; note: 0% is about no effect
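Inducible HEK293 T-REx D1 cells, force-coupled to calcium signalling, were plated at 4000 cells/well with tetracycline and held overnight at 30 C. After no-wash calcium dye loading, compound-evoked calcium rise over 180 s flagged agonists.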
D3 ag: agonists of human D3 dopamine receptor | P35462 | D3R DiscoveRx beta-arrestin cells, luminescence, 90 min | max activation, % | actives 0.58% (n = 410,000) | AID 652048; in the data active = max activation above about 30%; note: 0% is about no effect
Target sequence (P35462 whole entry, looked up): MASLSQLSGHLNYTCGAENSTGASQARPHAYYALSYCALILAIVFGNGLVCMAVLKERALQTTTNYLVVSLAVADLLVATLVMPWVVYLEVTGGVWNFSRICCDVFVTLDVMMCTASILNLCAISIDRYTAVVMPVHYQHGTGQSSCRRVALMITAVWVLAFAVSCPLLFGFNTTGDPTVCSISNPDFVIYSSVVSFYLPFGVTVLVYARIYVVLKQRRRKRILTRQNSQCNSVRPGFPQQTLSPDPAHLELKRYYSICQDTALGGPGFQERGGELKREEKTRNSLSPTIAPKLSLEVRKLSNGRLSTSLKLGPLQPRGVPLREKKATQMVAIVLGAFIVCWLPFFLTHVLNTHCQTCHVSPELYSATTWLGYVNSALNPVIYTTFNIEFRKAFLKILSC
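Agonist mode: compounds and dopamine controls were applied to plated cells for 90 min at 37 degrees C after an overnight attachment at 1500 cells/well. Luminescent read-out followed 30 - 60 minutes at room temperature with DiscoveRx detection reagent.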
DRD3 antagonist: blocks the human D3 dopamine receptor; D3R cells, DiscoveRx beta-arrestin luminescence, antagonist mode; stronger effect = lower value; max response, negative = inhibition, %; P35462; AID 652054; actives 2.5% (n = 360,000); in the data active = max response below about -50%; inconclusive = no clear call, values can overlap the other calls; note: % is set by controls: 0 for no effect and ±100 for the full control effect
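Cells plated overnight at 1500 cells/well, then exposed to library compounds with dopamine controls for 90 minutes at 37 degrees C. DiscoveRx reagent added for 30–60 minutes at room temperature; luminescence read, quantitative HTS format.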
D1 antagonist: human D1 dopamine receptor antagonism. P21728. actives 3.2% (n = 360,000). AID 504652. HEK293 TREx D1 cells, calcium flux, dopamine EC80; stronger effect = lower value. activity change, negative = inhibition, % at 10 µM; in the data active = activity change below about -30%; note: % is set by controls: 0 for no effect and ±100 for the full control effect
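HEK293 T-REx cells expressing inducible, force-coupled D1 receptor; no-wash Ca dye, 30–90 min RT. Cmpd → 180 s read at 1 Hz → EC80 DA → 180 s read.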
D1 potentiator: potentiators of human D1 dopamine receptor. potentiation, % at 10 µM. P21728. actives 0.036% (n = 360,000). HEK293 TREx D1 cells, calcium flux, dopamine EC20 potentiation; in the data active = potentiation above about 30%; note: 0% is about no effect
Starred values were filed as active, the others as inactive; u = inconclusive; x = not tested or not shown. This is a sample that favours compounds with a hit; in the whole collection about 6% have one here.

SMILES	D1 ag	D3 ag	DRD3 antagonist	D1 antagonist	D1 potentiator
O=S(=O)(Nc1cccc(S(=O)(=O)N2CCOCC2)c1)c1ccc(Cl)s1	2	3	14	3	-5
CC(=O)Nc1cc[n+](C(C)C(=O)c2ccc(Cl)cc2)cc1 (stereo not drawn)	4	-19	-87*	-3	-9
Cc1ccc2c(c1)c(=O)c(S(=O)(=O)c1ccc(C)c(C)c1)cn2CC(=O)Nc1ccccc1	1	38*	x	-47*	-2
COc1ccc(C(CC(=O)O)NC(=O)c2ccccc2)cc1OC (stereo not drawn)	-1	-12	-60*	4	-2
Cc1cn([C@H](C(=O)NCCCCCCCCCCC(=O)N2CCNCC2)[C@@H](C)O)nn1	4	-17	-64*	-3	-3
Cc1ccc(-c2nnc(Nc3cccc(Cl)c3)c3ccccc23)cc1S(=O)(=O)NCC1CCCO1 (stereo not drawn)	5	-14	x	-21	-3
COc1cccc(-n2nc(C(=O)O)c3ccccc3c2=O)c1	2	2	11	27	-2
O=C(NC1CCCc2c1cnn2-c1ccc(F)cc1F)c1ccccn1 (stereo not drawn)	3	18	3	3	-3
COc1cccc(SCc2noc(C(=O)NCCN(C)C)c2C(=O)NCCN(C)C)c1	x	14	19	x	x
Cn1c2cc(S(C)=O)sc2c2cnn(Cc3ccccc3F)c(=O)c21 (stereo not drawn)	1	x	x	-14	-4
CC(=O)NS(=O)(=O)c1ccc(NC(=S)NC(=O)c2ccco2)cc1	2	-8	-110*	1	0
c1ccc2c(c1)CCN(c1ncnc3c1[nH]c1ccccc13)C2	8	2	-53*	-13	2
O=C(NCc1ccccc1Cl)c1nnc(Cc2ccc(Cl)cc2)o1	7	6	x	7	-1
O=C(COC(=O)C12CC3CC(CC(Cl)(C3)C1)C2)NCc1ccco1	-1	x	x	3	5
COc1ccc(NC(=O)COC(=O)Cc2cccs2)cc1Cl	x	1	0	x	x
Cc1cc(C)n(CC(=O)c2cccc([N+](=O)[O-])c2)n1	1	-12	-58*	10	8
c1ccc2cc(OCCOCCOc3ccc4ccccc4c3)ccc2c1	12	6	21	2	3
COc1ccc(OC)c(C(c2nnnn2CCc2ccccc2)N2CCC(C(N)=O)CC2)c1 (stereo not drawn)	2	-4	-10	-4	-5
COCCNC(=O)c1onc(CSc2ccc(F)c(F)c2)c1C(=O)NCCOC	x	30*	0	x	x
COc1cc(OC)cc(-c2nc3nc(C)c(CCC(=O)Nc4ccc(C)c(C)c4)c(C)n3n2)c1	3	-18	x	-57*	-3
CN(CC(=O)Nc1ccc(OC(F)(F)F)cc1)C(=O)/C=C/c1cc2c(cc1[N+](=O)[O-])OCO2	1	-30	-95*	-49*	-2
Cc1ccc(NC(=O)Nc2ccccc2CC[N+](=O)[O-])cc1	9	1	-23	-32*	-7
CCCc1cc(C(=O)NNC(=S)NCC2CCCO2)cs1 (stereo not drawn)	3	-13	7	0	1
CC(C)(C)c1nc(S(=O)(=O)c2ccc(Cl)cc2)c(N2CCOCC2)o1	3	-8	-28	-5	4
O=c1c(S(=O)(=O)c2ccccc2)cn(Cc2ccc(F)cc2)c2cc(N3CCCCC3)c(F)cc12	2	3	x	-44*	-1
SMILES	D1 ag	D3 ag	DRD3 antagonist	D1 antagonist	D1 potentiator
Cc1cc(C(=O)N/N=C/c2ccc([N+](=O)[O-])cc2)c2ccccc2n1	2	-1	-4	-13	-7
O=C(NCc1ccccc1)C(c1cc2ccccc2o1)n1c(=O)c(-c2ccccc2)nc2ccccc21 (stereo not drawn)	x	2	3	x	x
Cc1cc(Cl)cc(C)c1OCCNCc1ccccc1	13	-17	u	29	-2
CCc1ccc(OCC(=O)Nc2ccc(S(=O)(=O)Nc3ccccn3)cc2)cc1	42*	-7	4	-17	-6
CCS(=O)(=O)N1CCN(S(=O)(=O)c2ccc3ccccc3c2)CC1	6	2	22	-4	1
CCC(C)NC(=O)CC(NS(=O)(=O)c1ccc(Cl)cc1)c1ccco1 (stereo not drawn)	-1	1	-53*	-15	-2
Clc1ccc(-c2cc(CSc3ccccc3)on2)cc1	14	-5	15	9	1
Cc1cccc(NC(=S)NC(=O)Cc2ccccc2)c1C	65*	5	6	6	-3
O=C(NC(c1ccc2c(c1)OCO2)c1ccccn1)C1CCN(CCOc2ccccc2)CC1 (stereo not drawn)	x	8	-72*	x	x
CCO/C(=C/c1sc2ccc(OC)cc2[n+]1CCCS(=O)(=O)[O-])CC	3	-1	-73*	-21	-2
CSc1ccc(S(=O)(=O)NCC(=O)OCC(=O)N2CCC(C)CC2)cc1[N+](=O)[O-]	1	-11	-10	-31*	-3
Cc1ccc(S(=O)(=O)N/N=C2/CC(c3ccccc3)Oc3ccccc32)cc1[N+](=O)[O-] (stereo not drawn)	8	-4	-83*	-5	-1
Cc1cc(-c2ccc(C)c(S(=O)(=O)NCC3CCN(Cc4cccc(F)c4)CC3)c2)on1	15	-3	-18	-23	-8
C=CC[C@@H](CC(=O)N(CCO)Cc1ccccc1)C(=O)N[C@H](C)COC(=O)[C@@H](CC=C)Cc1ccc(F)cc1	x	40*	162	x	x
Cc1cc(OCC(O)CN2CCN(c3cccc(Cl)c3)CC2)ccc1Cl (stereo not drawn)	4	-6	x	-12	0
COc1ccccc1NC(=O)CSc1n[nH]c(-c2cccnc2)n1	0	0	5	5	1
Cc1cccc(-n2nc3c(c2NC(=O)c2ccco2)CS(=O)(=O)C3)c1C	5	1	3	-41*	-15
Cc1cc(C(=O)Cn2ncc(Cl)c(Cl)c2=O)c(C)n1CC(F)(F)F	0	-9	-59*	2	4
COCc1cccc(-c2csc(C(O)c3ccccc3)n2)c1 (stereo not drawn)	x	11	22	x	x
CCc1nn2c(=O)cc(COC(=O)c3cccc(NC(=O)COc4ccccc4F)c3)nc2s1	-1	5	x	-7	0
O=C(Nc1nnc(-c2ccncc2)o1)c1ccc2ccccc2c1	4	12	8	-20	-1
O=C(COC(=O)COc1ccc(Cl)cc1)NC1CCCCC1	0	1	-13	14	-4
COC(=O)CNC(=O)c1nn(-c2cccc(OC)c2)c(=O)c2ccccc12	2	9	30	-40*	-2
O=C(NCc1ccccc1)C(c1ccccc1)n1c(-c2ccccn2)nc2ccccc21 (stereo not drawn)	x	-22	-14	x	x
Cc1nonc1NC(=O)CSc1nc2c(C)cccc2cc1C#N	43*	2	12	-8	-5
Cc1[nH]c2ccccc2c1CN1CCC(Cc2ccccc2)CC1	90*	-24	u	-63*	1
N#Cc1nc(Nc2cccc(-c3ccccc3)c2)nc(NC2CCCC2)n1	5	x	x	-31*	-5
Fc1ccc(-n2cc(CNCCc3cccnc3)c(-c3ccccc3Cl)n2)cc1	61*	-4	-70*	-4	12
CCOC(=O)c1nc(NCc2ccc(Cl)cc2)c2c(C)noc2n1	2	17	x	-49*	-1

High-throughput results from PubChem BioAssay.
